{"source": "PubChem BioAssay AID488969", "about": "(Vanderbilt High Throughput Screening Facility, 2010)", "note": "In all, about 110,000 compounds were measured (“z-score”: median about -0.1, highest 2% from about 2 on). Shown is part of a subset that was picked to be rich in the highest values. Activity calls are given as the source filed them.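 How the source made its calls: active means z-score in the third read window above 3 or below -3; inactive means the rest.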", "data": [{"target": "Metabotropic glutamate receptor 8 (Rattus norvegicus) (UniProt P70579)", "sequence (P70579 whole entry, looked up)": "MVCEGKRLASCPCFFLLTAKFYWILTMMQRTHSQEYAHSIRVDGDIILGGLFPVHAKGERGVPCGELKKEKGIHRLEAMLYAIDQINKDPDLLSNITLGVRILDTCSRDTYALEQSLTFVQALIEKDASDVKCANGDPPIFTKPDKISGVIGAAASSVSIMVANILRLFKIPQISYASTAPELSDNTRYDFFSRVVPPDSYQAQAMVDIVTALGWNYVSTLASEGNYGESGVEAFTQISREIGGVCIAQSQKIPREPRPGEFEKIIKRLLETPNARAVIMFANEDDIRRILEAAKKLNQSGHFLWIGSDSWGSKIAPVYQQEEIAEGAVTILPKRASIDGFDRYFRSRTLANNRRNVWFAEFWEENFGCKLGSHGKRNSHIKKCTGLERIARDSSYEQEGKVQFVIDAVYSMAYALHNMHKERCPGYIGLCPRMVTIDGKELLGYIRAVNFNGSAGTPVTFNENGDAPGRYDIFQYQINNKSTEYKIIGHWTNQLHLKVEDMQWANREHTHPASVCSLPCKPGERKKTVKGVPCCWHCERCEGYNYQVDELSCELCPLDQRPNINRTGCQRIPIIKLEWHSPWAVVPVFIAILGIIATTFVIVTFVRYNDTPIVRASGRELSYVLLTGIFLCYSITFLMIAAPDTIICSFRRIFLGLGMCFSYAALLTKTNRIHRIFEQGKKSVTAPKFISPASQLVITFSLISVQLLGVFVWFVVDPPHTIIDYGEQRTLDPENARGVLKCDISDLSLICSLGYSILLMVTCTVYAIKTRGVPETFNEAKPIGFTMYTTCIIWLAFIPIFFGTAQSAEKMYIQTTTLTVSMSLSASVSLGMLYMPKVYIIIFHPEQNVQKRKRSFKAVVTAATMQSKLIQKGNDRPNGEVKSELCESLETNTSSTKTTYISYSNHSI", "assay": "mGluR8 Gi/Go-coupled signaling modulation – cell-based, rat, thallium flux, HTS, primary screen (AID 488969)", "conditions": "HEK293 rat mGluR8, GIRK (G protein-gated inwardly rectifying potassium channel) thallium flux, FluoZin2; at 10 µM; stronger effect = higher value; submaximal glutamate (EC20) added with thallium", "values": [{"smiles": "N#Cc1ccccc1NC(=O)c1ccccc1OCC(=O)Nc1ccc2c(c1)oc1ccccc12", "z-score": -0.362}, {"smiles": "COc1ccc(/C(C)=C2/SC(=S)N(CCC(=O)O)C2=O)cc1", "z-score": -0.343}, {"smiles": "O=C(Nc1nc2c(s1)CCCC2)Oc1ccccc1", "z-score": -0.198}, {"smiles": "Clc1ccc2c(c1)C(C1=NCCN1)c1ccccc1CS2", "note": "(stereo unspecified)", "z-score": 0.865}, {"smiles": "O=C(N/N=C/c1ccc([N+](=O)[O-])s1)c1ccccc1Br", "z-score": -0.301}, {"smiles": "Cc1ccc(-c2nnc3n2CCCCC3)cc1", "z-score": 0.0634}, {"smiles": "O=C(Nc1ccc2c(c1)OCO2)C1CCN(Cc2cnn(-c3ccccc3)c2-n2cccc2)CC1", "z-score": -0.13}, {"smiles": "O=[N+]([O-])c1ccc(/C=N/NC(=S)Nc2ccccc2)o1", "z-score": 2.92}, {"smiles": "CCOC(=O)C1=C(C)NC(=O)CC1c1ccccc1", "note": "(stereo unspecified)", "z-score": 0.409}, {"smiles": "Cc1ccc(S(=O)(=O)N(C)Cc2cc3ccccc3[nH]c2=O)cc1", "z-score": -0.0752}, {"smiles": "Cc1nc2c(C)cccc2cc1C(=O)N/N=C/c1cccnc1", "z-score": -0.392}, {"smiles": "COC(=O)N/N=C\\c1c(C)nn(-c2ccccc2)c1Cl", "z-score": -0.389}, {"smiles": "COC(=O)c1cc(-c2cccc(OC)c2)on1", "z-score": -1.1}, {"smiles": "COC(CNC(=O)Cn1ncc2ccsc2c1=O)OC", "z-score": -0.112}, {"smiles": "Cc1nccn1CCc1nc(N)nc(N)n1", "z-score": "7.57 (active)"}, {"smiles": "Cc1c(CCOC(=O)C2C3CC4CC(C3)CC2C4)sc[n+]1CC(=O)c1ccc(Br)cc1", "note": "(stereo unspecified)", "z-score": 2.48}, {"smiles": "CC1CCc2c(sc(N)c2C(=O)OC(C)C)C1", "note": "(stereo unspecified)", "z-score": 0.201}, {"smiles": "N/C(Cc1cccs1)=N\\OC(=O)COc1ccccc1", "z-score": -1.06}, {"smiles": "CCOC(=O)c1ccc(NC(=S)NC(=O)COc2ccccc2)cc1", "z-score": "3.05 (active)"}, {"smiles": "CC(=O)N1CCN(S(=O)(=O)c2ccc(S(=O)(=O)NCC(C)C)cc2)CC1", "z-score": -0.0339}, {"smiles": "Cc1oc(-c2ccccc2)nc1CS(=O)CC(=O)O", "note": "(stereo unspecified)", "z-score": 2.52}, {"smiles": "O=C(COC(=O)CCC1CCCC1)Nc1ccccc1Sc1ccccc1", "z-score": -0.2}, {"smiles": "CC(=O)NC1(c2nnnn2CCOC(=O)Nc2ccc(Cl)cc2)CCCCC1", "z-score": 0.0804}, {"smiles": "Cc1cc(-c2n[nH]c(=S)n2/N=C/c2sccc2C)n[nH]1", "z-score": -0.362}, {"smiles": "NC(=O)CSc1nnc(-c2ccc(S(=O)(=O)N3CCCC3)cc2)o1", "z-score": -0.271}, {"smiles": "Nc1[nH]n2c(=O)c3c(nc2c1N=Nc1ccc(Cl)cc1)CCCC3", "z-score": -1.09}, {"smiles": "Cc1cc(-c2n[nH]c(=S)n2/N=C/C(Cl)=C/c2ccccc2)n[nH]1", "z-score": -0.527}, {"smiles": "CCC(C)NC(=O)c1ccccc1C(=O)NC(C)CC", "note": "(stereo unspecified)", "z-score": 0.631}, {"smiles": "O=C(N/N=C\\c1ccc([N+](=O)[O-])s1)c1cncc(Br)c1", "z-score": -0.156}, {"smiles": "COc1ccc(OC)c(NC(=O)c2ccccc2NS(=O)(=O)c2cccc3cccnc23)c1", "z-score": 0.685}, {"smiles": "Cc1ccc(C)c(NC(=S)NNC(=O)c2ccco2)c1", "z-score": -0.0706}, {"smiles": "Cn1cc(CCC(=O)NCc2ccc3c(c2)OCO3)c2ccccc21", "z-score": "3.75 (active)"}, {"smiles": "CCc1cc(C(=O)NNC(=S)Nc2ccccc2C)cs1", "z-score": 1.47}, {"smiles": "COc1ccc(C(=O)COC(=O)CNC(=O)c2cc(OC)cc(OC)c2)cc1", "z-score": -0.208}, {"smiles": "Cc1cc(C)c(S(=O)(=O)c2ccccc2C)c(Cl)n1", "z-score": -0.119}, {"smiles": "COc1ccc(C2CC(c3ccccc3)Nc3nc(N)nn32)cc1", "note": "(stereo unspecified)", "z-score": -0.316}, {"smiles": "COc1cc(OC)c(NC(=O)CCNC(=O)Cn2cnc3ccccc3c2=O)cc1Cl", "z-score": 2.94}, {"smiles": "COc1cc(CNCC(C)C)cc(Br)c1OCC(=O)Nc1ccccc1", "z-score": 2.21}, {"smiles": "O=C(O)c1ccc(NC(=S)NC2CCCCC2)cc1", "z-score": 0.13}, {"smiles": "O=c1[nH]c(CN2CCN(Cc3ccccc3)CC2)nc2sc3c(c12)CCC3", "z-score": -0.568}, {"smiles": "CN1CCN(c2ccccc2NC(=O)c2ccc(-c3cccc([N+](=O)[O-])c3)o2)CC1", "z-score": -0.00188}, {"smiles": "CC(=O)N1CCN(S(=O)(=O)c2ccc(S(=O)(=O)NC3CC3)cc2)CC1", "z-score": 2.05}, {"smiles": "Cc1cccc(N2C(=O)CC(Sc3nc(-c4ccccc4)c4cc(Cl)ccc4n3)C2=O)c1", "note": "(stereo unspecified)", "z-score": -0.887}, {"smiles": "CCCn1nc(C(=O)OCC(=O)c2ccc3c(c2)NC(=O)CO3)c2ccccc2c1=O", "z-score": -1.71}, {"smiles": "COC(=O)c1ccc(OC(=O)c2ccco2)cc1", "z-score": 0.696}, {"smiles": "O=C(N/N=C/c1cccs1)c1cccs1", "z-score": 0.0886}, {"smiles": "O=C1NC(=Nc2ccccc2)S/C1=C\\C=C\\c1ccco1", "z-score": 0.075}, {"smiles": "Cc1nnc(NC(=O)Cc2cccs2)s1", "z-score": 2.4}, {"smiles": "O=C(Nc1cccc2ccccc12)c1ccccc1NS(=O)(=O)c1cccc2cccnc12", "z-score": -0.0553}, {"smiles": "COc1ccc(-c2nc(Cn3c(SCc4ccc(F)cc4)nc4ccncc43)c(C)o2)cc1OC", "z-score": 0.565}, {"smiles": "Cn1c(C(=O)NCCN2CCc3ccccc3C2)cc2c(=O)n(C)c3ccccc3c21", "z-score": 2.7}, {"smiles": "Cc1cccc(C(=O)NCCc2nnc(SCC(=O)Nc3nc(C)cs3)n2C)c1", "z-score": 2.62}, {"smiles": "COc1ccc(NC(=O)Nc2ncn(Cc3cccc(C(F)(F)F)c3)n2)cc1OC", "z-score": 0.0572}, {"smiles": "COc1ccc(CNC(=S)Nc2ccc(OC)cc2)cc1", "z-score": 0.711}, {"smiles": "CCOC(=O)c1cc(C(C)=O)c(=O)n(C)c1N", "z-score": -0.198}, {"smiles": "CC1(C)Cc2ccccc2C(=O)N1", "z-score": 0.0959}]}]}
